Experimental data: PubChem BioAssay AID743279 (National Center for Advancing Translational Sciences (NCATS), 2014)
In all, about 360,000 compounds went through this assay and about 17,000 (4.7%) were called active. Roughly 5% stayed inconclusive and do not appear here. No stated cut-off is given here; in the data, active means activity change below about -50%; inconclusive means mostly about -30% to -49%; inactive means weaker than that. Only a selection was taken, and actives are over-represented in it overall.

Assay: qHTS for Inhibitors of Inflammasome Signaling: IL-1-beta AlphaLISA Primary Screen
Conditions: THP-1 LPS/ATP IL-1B secretion, 16 h; at 57.5 µM, stronger effect = lower value
Method in brief: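 THP-1 cells pretreated 1 hr with compounds (up to 57.5 uM final), then stimulated with LPS (250 ng/mL final) plus ATP (1.25 mM final); secreted IL-1B measured by AlphaLISA after 16 hr, decreased signal indicating inhibition.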
On the % scale 0 is the no-effect control and ±100 the full control effect.

Structure (SMILES)	activity change
CSc1cccc(NC(=O)CSc2ccccc2)c1	-2.08% (inactive)
O=c1ccnc(Nc2ccc(Cl)cc2)[nH]1	0% (inactive)
O=C(c1ccc(C(F)(F)F)cc1)N1CCC(=O)N([C@H](COCc2ccccc2)Cc2ccccc2)CC1	-29.6% (inactive)
Cc1ccccc1C(=O)OC1OC(=O)C(Cl)=C1Nc1ccccc1 (centres undefined)	-17.8% (inactive)
CC(CO)NCC12CC3CC(CC(C3)C1)C2 (centres undefined)	4.35% (inactive)
Cc1ccc(Nc2ccccc2N)cc1	-70% (active)
C/C(COc1ccccc1)=N\NC(=O)c1nnn(-c2nonc2N)c1-c1ccc(C)cc1	-10.3% (inactive)
CCC(C)c1ccccc1N1CC(C(=O)N2CCN(S(=O)(=O)c3ccc(F)cc3)CC2)CC1=O (centres undefined)	-6.2% (inactive)
C/C(=N\NC(=O)Cc1ccc(Cl)cc1)c1ccccn1	-103% (active)
CCC1CCCCN1C(=S)NC(=O)c1ccco1 (centres undefined)	-6.58% (inactive)
C=CC(=O)OCCOCCOCCOCCOC(=O)C=C	-108% (active)
Cc1nc(N2CCC(C)CC2)c2c(C)c(C(=O)Nc3cc(F)ccc3C)sc2n1	-93.6% (active)
COc1ccc(-n2ncc3c2CC(C)(C)CC3NC(=O)CCc2c(C)noc2C)cc1 (centres undefined)	inactive
COc1ccc(C2SCCN2S(=O)(=O)c2ccccc2)cc1OC (centres undefined)	-9.4% (inactive)
C#CCOCCOCCOCCNc1nc(N2CCN(C(=O)CCCCCCCCCCNC(=O)Cn3cc(CCCCCN)nn3)CC2)nc(N2CCN(C(=O)CCCCCCCCCCNC(=O)[C@H](CO)n3cc(CCCSC)nn3)CC2)n1	-72.1% (active)
O=c1[nH]c2c(c(=O)n1-c1ccccc1)CCO2	0% (inactive)
O=C(CN(Cc1ccc(Br)cc1)S(=O)(=O)c1ccccc1)NCc1ccncc1	-5.94% (inactive)
N#C/C=C\Oc1ccc(Cl)cc1N	-9.78% (inactive)
COc1ccc(NC(=S)NC2CCS(=O)(=O)C2)cc1 (centres undefined)	7% (inactive)
O=C(NCc1cccc(CNC(=O)Nc2cccc(O)c2)c1)Nc1cccc(O)c1	-13% (inactive)
CCOCCCN(C)C1CCN(C(=O)c2oc3ccccc3c2NC(=O)Cc2cccc([N+](=O)[O-])c2)CC1	-15.5% (inactive)
C=CCSc1nsc(NC(=O)Nc2cccc(C(C)=O)c2)n1	-100% (active)
CCN1CCN(C(=O)CN(C)S(=O)(=O)c2ccc(OC)cc2)CC1	-5.95% (inactive)

Structure (SMILES)	activity change
CC(C)OCCCNC(=O)CN1C(=O)/C(=C/c2ccccc2F)Oc2ccccc21	14.1% (inactive)
NC(=O)C1CCN(C(=O)COc2cccc3cccnc23)CC1	0.882% (inactive)
Cc1cc(F)ccc1S(=O)(=O)Nc1ccc(C(=O)N(C)Cc2ccco2)cc1	-8.26% (inactive)
O=S(=O)(N1CCCCC1)N1CCNCC1	18.8% (inactive)
COc1ccc(Br)cc1CN(C)C(=O)C1CC(=O)N(C2CCCC2)C1 (centres undefined)	-16.8% (inactive)
COc1cc(OC)c(C(=O)NCc2ccc3c(c2)OCO3)cc1OC	38% (inactive)
CCOC(=O)c1[nH]ncc1CN1CCCC(C(=O)c2ccc(OC)cc2C)C1 (centres undefined)	0% (inactive)
O=C1/C(=C/c2ccc(F)cc2)SC(=S)N1CCCC(=O)N1CCCCC1CCO (centres undefined)	-86.6% (active)
CSCCC(NC(=O)COc1ccccc1)C(=O)N1CCN(c2cccc(C(F)(F)F)c2)CC1 (centres undefined)	-61.8% (active)
CCOC(=O)c1cnn(Cc2ccccc2Cl)c1N	0.436% (inactive)
CC(C=Cc1ccccc1)=NNS(=O)(=O)c1ccc([N+](=O)[O-])cc1	-3.19% (inactive)
O=C(Nc1ccncc1)c1cc2ccccc2o1	-4.22% (inactive)
COCCCn1c(C(=O)NC2CCCCC2)cc2c(=O)n3cccc(C)c3nc21	-7.13% (inactive)
Cc1cnc(NC(=O)c2ccccn2)s1	-99.9% (active)
C/C(N)=C(/C#N)C(=O)COC(=O)CNS(=O)(=O)c1ccc(C)cc1	-8.82% (inactive)
Cc1ccc(-c2nc(CSCC(=O)NC3CCN(Cc4ccccc4)CC3)c(C)o2)cc1	-64.8% (active)
O=C(OCC(=O)c1c[nH]c2ccccc12)c1cccc(O)c1	-4.98% (inactive)
COc1ccc(/C=C2\SC(=S)N(CCC(=O)N3CCOCC3)C2=O)cc1OC	-10.5% (inactive)
O=C(Cc1ccc(Cl)c(Cl)c1)Nc1ccc(SC(F)F)cc1	-96% (active)
COc1cc(C(=S)N2CCOCC2)cc(OC)c1OC(=O)c1ccc([N+](=O)[O-])cc1[N+](=O)[O-]	-15.3% (inactive)
O=C(NCCO)c1cccc(-c2cccc3nccn23)c1	81.9% (inactive)
Cc1ccc(Cn2c(C)c3cnn(CC(=O)NCCN4CCOCC4)c(=O)c3c2C)cc1	-4.12% (inactive)
O=C(O)C(=Cc1ccccc1[N+](=O)[O-])c1ccccc1	12.6% (inactive)

Structure (SMILES)	activity change
Cc1ccc(Cn2cc(CN3CC(N4CCN(C)CC4)CS3(=O)=O)nn2)cc1 (centres undefined)	1.38% (inactive)
Cc1ccc(-c2nc(-c3ccncc3)no2)c(C)c1	-25.6% (inactive)
O=C1NC(O)CCN1C1CC(O)C(CO)O1 (centres undefined)	0% (inactive)
Cc1ccc(O)c(CNc2nc3ccccc3n2C)c1	-11.8% (inactive)
COc1cccc(NC(=O)CN(C)C(=O)/C=C/c2cn(-c3ccccc3)nc2-c2cccs2)c1	-24.8% (inactive)
COc1ccc(CC(=O)NCc2nnc(SCC(=O)Nc3ncc(C)s3)n2C)cc1	15.7% (inactive)
O=C(O)CSc1nccn1-c1cccc(Cl)c1	14.2% (inactive)
Cc1nc2ccc(N)nc2nc1C	10.3% (inactive)
CCN(CCn1cccn1)Cc1nc(-c2ccc(C(=O)OC)cc2)no1	81.6% (inactive)
CC1(C)CN(CCc2ccccc2)C(=O)[C@H]1CC(=O)Nc1ccc(Br)cc1	0% (inactive)
CC(C)(C)OC(=O)NCCCCCNC(=O)c1[nH]cnc1C(=O)Nc1nccs1	-8.09% (inactive)
COc1ccc(CN(C)Cc2nc3cc(OC)c(OC)cc3c(=O)[nH]2)c(OC)c1	1.63% (inactive)
OC[C@@H]1CN(Cc2cccs2)C[C@H](n2cnc3c(Nc4ccccc4)ncnc32)O1	8.21% (inactive)
COC1=CC(=O)OC(c2ccc(OC)cc2)C1 (centres undefined)	-17.1% (inactive)
Cc1ccnc(NS(=O)(=O)c2ccc(NC(=O)c3oc4ccc(F)cc4c3C)cc2)n1	4.03% (inactive)
COc1ccc(CCN=C2SCC(=O)N2Cc2ccccc2)cc1OC	-10.8% (inactive)
O=C(CSc1nnc(N2CCOCC2)n1-c1cccc(F)c1)N1CCN(c2ccccn2)CC1	2.69% (inactive)
Cc1ccc(S(=O)(=O)N2CCN(C(=O)c3ccc(-n4cncn4)c([N+](=O)[O-])c3)CC2)cc1	-5.16% (inactive)
CN1CCN(C2Cc3ccc(Cl)cc3Sc3ccc(F)cc32)CC1 (centres undefined)	-63.5% (active)
CC(=O)Nc1ccc(NC(=O)COc2ccc(-c3ccccc3)cc2)cc1	-15.4% (inactive)
O=C(/C=C/Sc1ncn[nH]1)c1ccc(Cl)cc1	-118% (active)
CC(C)C[C@@H]1COc2cc(N3CCC[C@@H]3CO)ccc2S(=O)(=O)N1	24.4% (inactive)
COc1cc2nnn(-c3ccncc3)c2cc1OC	-22.1% (inactive)

Structure (SMILES)	activity change
COC(=O)c1ccc(NCc2cc(O)ccc2O)cc1	-110% (active)
Cc1nn(-c2ccccn2)c2c1C(c1ccncc1)C1=C(CC(C)(C)CC1=O)N2 (centres undefined)	-7.64% (inactive)
COC(=O)C(Cc1c[nH]c2ccccc12)NC(=O)CCNC(=O)c1ccco1 (centres undefined)	19.3% (inactive)
COc1cccc(C(=O)Nc2ccc3nc4n(c(=O)c3c2)CCCCC4)c1	5.21% (inactive)
COc1cc(C)c(CN2CCN(C(=O)CCC(=O)c3ccc(C)s3)CC2)cc1OC	-4.16% (inactive)
CCCNC(=O)c1cc(C2CCCCN2S(=O)(=O)c2ccc(C#N)cc2)on1 (centres undefined)	-18.6% (inactive)
CCNc1nc(Oc2ccc(C(=O)OC)cc2)nc(N2CCOCC2)n1	7.61% (inactive)
CCOC(=O)C(C(=O)c1ccccc1)C(c1ccccc1)c1nccc2ccccc12 (centres undefined)	11.3% (inactive)
CN(CCCNC(=O)CN1C(=O)CC(C)(C)S(=O)(=O)c2ccccc21)C1CCCCC1	0% (inactive)
O=C(NCCS(=O)(=O)N1CCN(c2ccccc2)CC1)c1cc(=O)c2ccccc2o1	-1.79% (inactive)
O=[N+]([O-])c1ccc(N2CCN(c3ccc(F)cc3)CC2)cn1	-1.6% (inactive)
Oc1ccccc1-c1cc(-c2ccc(Cl)cc2)n[nH]1	-71.3% (active)
O=C(Nc1ccccc1)Nc1ccccc1C(=O)NCc1ccco1	-56.9% (active)
Cc1ccc(N2CCN(C(=O)c3cccs3)CC2)c(C)c1	-56% (active)
COc1ccccc1C(=O)COC(=O)CNS(=O)(=O)c1ccc(NC(C)=O)cc1	9.71% (inactive)
CCOc1ccc(S(=O)(=O)N2CCC(C(=O)NCc3ccccn3)CC2)cc1Cl	-5.47% (inactive)
O=C(COc1ccc(S(=O)(=O)N2CCCC2)cc1[N+](=O)[O-])N1CCCCC1	10.9% (inactive)
COc1ccc(Cl)cc1C=CC=Nc1ccc(S(N)(=O)=O)cc1	-101% (active)
O=C1[C@H]2[C@@H](c3ccc(C(F)(F)F)cc3)N[C@]3(CCCN(Cc4ccc(Br)cc4)C3=O)[C@H]2C(=O)N1Cc1ccccc1	-13.1% (inactive)
COc1ccc(S(=O)(=O)N(C)CC(=O)N2CCCC2)cc1	-1.23% (inactive)
